# Experimental data reported in the supplement of paper PMC8728848.
# The full list was thinned out, with the strongest signals kept by preference.
# B1: Intelectin-1a (Mus musculus) (protein)
# chain: AEWSHPQFEKAEENLDTNRWGNSFFSSLPRSCKEIKQEHTKAQDGLYFLRTKNGVIYQTFCDMTTAGGGWTLVASVHENNMRGKCTVGDRWSSQQGNRADYPEGDGNWANYNTFGSAEAATSDDYKNPGYFDIQAENLGIWHVPNKSPLHNWRKSSLLRYRTFTGFLQHLGHNLFGLYKKYPVKYGEGKCWTDNGPALPVVYDFGDARKTASYYSPSGQREFTAGYVQFRVFNNERAASALCAGVRVTGCNTEHHCIGGGGFFPEGNPVQCGDFASFDWDGYGTHNGYSSSRKITEAAVLLFYR
# How the values were obtained:
# Test in all cases: glycan array binding signal (z-score within array); higher = stronger binding
# Conditions in all cases: glycan notation: IUPAC condensed, linker removed
# [1] = biological target: Fuc(a1-2)Gal(b1-3)GlcNAc(b1-2)Man(a1-3)[Fuc(a1-2)Gal(b1-3)GlcNAc(b1-2)Man(a1-6)]Man(b1-4)GlcNAc(b1-4)[Fuc(a1-6)]GlcNAc
# How it was run: (§1)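 Columns mapping to the same glycan were averaged after glycan names were converted to IUPAC-condensed notation. The data come from 3228 arrays in the Consortium for Functional Glycomics database, limited to those with an available protein sequence. Binding is reported as a within-array Z-score averaged across arrays of one protein sequence and across linkers.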
# [2] = biological target: Fuc(a1-2)Gal(b1-3)GlcNAc(b1-3)GalNAc
# How it was run: as §1
# [3] = biological target: Fuc(a1-2)Gal(b1-3)[Fuc(a1-4)]GlcNAc(b1-2)Man(a1-3)[Fuc(a1-2)Gal(b1-3)[Fuc(a1-4)]GlcNAc(b1-2)Man(a1-6)]Man(b1-4)GlcNAc(b1-4)GlcNAc
# How it was run: as §1
# [4] = biological target: Fuc(a1-2)Gal(b1-4)GlcNAc(b1-2)Man
# How it was run: as §1
# [5] = biological target: Fuc(a1-2)Gal(b1-4)GlcNAc(b1-2)Man(a1-3)[Fuc(a1-2)Gal(b1-4)GlcNAc(b1-2)Man(a1-6)]Man(b1-4)GlcNAc(b1-4)GlcNAc
# How it was run: as §1
# [6] = biological target: Fuc(a1-2)Gal(b1-4)GlcNAc(b1-3)[Fuc(a1-2)Gal(b1-4)GlcNAc(b1-6)]GalNAc
# How it was run: as §1
# [7] = biological target: Fuc(a1-2)Gal(b1-4)[Fuc(a1-3)]GlcNAc(b1-3)Gal(b1-4)[Fuc(a1-3)]GlcNAc
# How it was run: as §1
# Fuc(a1-2)Gal6S(b1-4)Glc = biological target: Fuc(a1-2)Gal6S(b1-4)Glc
# How it was run: as §1
# [8] = biological target: Fuc(a1-2)[Gal(a1-3)]Gal(b1-3)GlcNAc(b1-2)Man(a1-3)[Fuc(a1-2)[Gal(a1-3)]Gal(b1-3)GlcNAc(b1-2)Man(a1-6)]Man(b1-4)GlcNAc(b1-4)GlcNAc
# How it was run: as §1
# [9] = biological target: Fuc(a1-2)[Gal(a1-3)]Gal(b1-3)GlcNAc(b1-2)Man(a1-3)[Fuc(a1-2)[Gal(a1-3)]Gal(b1-3)GlcNAc(b1-2)Man(a1-6)]Man(b1-4)GlcNAc(b1-4)[Fuc(a1-6)]GlcNAc
# How it was run: as §1
# [10] = biological target: Fuc(a1-2)[Gal(a1-3)]Gal(b1-4)GlcNAc(b1-2)Man(a1-3)[Fuc(a1-2)[Gal(a1-3)]Gal(b1-4)GlcNAc(b1-2)Man(a1-6)]Man(b1-4)GlcNAc(b1-4)GlcNAc
# How it was run: as §1
# [11] = biological target: Fuc(a1-2)[GalNAc(a1-3)]Gal
# How it was run: as §1
# [12] = biological target: Fuc(a1-2)[GalNAc(a1-3)]Gal(b1-3)GlcNAc(b1-2)Man(a1-3)[Fuc(a1-2)[GalNAc(a1-3)]Gal(b1-3)GlcNAc(b1-2)Man(a1-6)]Man(b1-4)GlcNAc(b1-4)GlcNAc
# How it was run: as §1
# [13] = biological target: Fuc(a1-3)[Gal(b1-4)]GlcNAc(b1-6)[Neu5Ac(a2-3)Gal(b1-3)]GalNAc
# How it was run: as §1
# [14] = biological target: Fuc(a1-3)[GalNAc3S(b1-4)]GlcNAc
# How it was run: as §1
# [15] = biological target: Gal(a1-3)Gal(b1-3)GlcNAc(b1-2)Man(a1-3)[Gal(a1-3)Gal(b1-3)GlcNAc(b1-2)Man(a1-6)]Man(b1-4)GlcNAc(b1-4)GlcNAc
# How it was run: as §1
# [16] = biological target: Gal(a1-3)Gal(b1-3)GlcNAc(b1-3)GalNAc
# How it was run: as §1
# [17] = biological target: Gal(a1-3)Gal(b1-4)[Fuc(a1-3)]GlcNAc(b1-2)Man(a1-3)[Gal(a1-3)Gal(b1-4)[Fuc(a1-3)]GlcNAc(b1-2)Man(a1-6)]Man(b1-4)GlcNAc(b1-4)GlcNAc
# How it was run: as §1
# [18] = biological target: Gal(b1-3)GlcNAc(b1-3)Gal(b1-4)GlcNAc(b1-6)[Gal(b1-3)GlcNAc(b1-3)]Gal(b1-4)Glc
# How it was run: as §1
# [19] = biological target: Gal(b1-3)[Neu5Ac(a2-6)]GlcNAc(b1-6)Gal(b1-4)Glc
# How it was run: as §1
# Gal3S(b1-3)GlcNAc = biological target: Gal3S(b1-3)GlcNAc
# How it was run: as §1
# Gal3S(b1-4)Glc = biological target: Gal3S(b1-4)Glc
# How it was run: as §1
# Gal4S(b1-4)GlcNAc = biological target: Gal4S(b1-4)GlcNAc
# How it was run: as §1
# Gal6S(b1-4)Glc6S = biological target: Gal6S(b1-4)Glc6S
# How it was run: as §1
# [20] = biological target: GalNAc(a1-3)Fuc(a1-2)Gal(b1-4)GlcNAc(b1-3)[GalNAc(a1-3)Fuc(a1-2)Gal(b1-4)GlcNAc(b1-6)]GalNAc
# How it was run: as §1
# GalNAc(b1-3)Gal = biological target: GalNAc(b1-3)Gal
# How it was run: as §1
# [21] = biological target: Glc(a1-6)Glc(a1-6)Glc(a1-6)Glc
# How it was run: as §1
# GlcA(b1-3)Gal = biological target: GlcA(b1-3)Gal
# How it was run: as §1
# [22] = biological target: GlcNAc(a1-4)Gal(b1-4)GlcNAc(b1-3)Gal(b1-4)[Fuc(a1-3)]GlcNAc(b1-3)Gal(b1-4)[Fuc(a1-3)]GlcNAc
# How it was run: as §1
# [23] = biological target: GlcNAc(b1-3)Gal(b1-3)GalNAc
# How it was run: as §1
# [24] = biological target: GlcNAc(b1-4)Gal(b1-4)GlcNAc
# How it was run: as §1
# [25] = biological target: Neu5Ac(a2-3)Gal(b1-3)GlcNAc(b1-2)Man(a1-3)[GlcNAc(b1-4)][Neu5Ac(a2-3)Gal(b1-3)GlcNAc(b1-2)Man(a1-6)]Man(b1-4)GlcNAc(b1-4)GlcNAc
# How it was run: as §1
# [26] = biological target: Neu5Ac(a2-3)Gal(b1-3)GlcNAc(b1-3)GalNAc
# How it was run: as §1
# [27] = biological target: Neu5Ac(a2-3)Gal(b1-3)GlcNAc(b1-6)GalNAc
# How it was run: as §1
# [28] = biological target: Neu5Ac(a2-3)Gal(b1-3)[Neu5Ac(a2-6)]GalNAc
# How it was run: as §1
# [29] = biological target: Neu5Ac(a2-3)Gal(b1-4)GlcNAc
# How it was run: as §1
# [30] = biological target: Neu5Ac(a2-3)Gal(b1-4)GlcNAc(b1-3)Gal(b1-3)GlcNAc
# How it was run: as §1
# [31] = biological target: Neu5Ac(a2-3)Gal(b1-4)GlcNAc(b1-3)Gal(b1-4)[Fuc(a1-3)]GlcNAc
# How it was run: as §1
# [32] = biological target: Neu5Ac(a2-3)Gal(b1-4)[Fuc(a1-3)]GlcNAc(b1-3)GalNAc
# How it was run: as §1
# [33] = biological target: Neu5Ac(a2-6)Gal(b1-4)GlcNAc(b1-2)Man(a1-3)Man(b1-4)GlcNAc(b1-4)GlcNAc
# How it was run: as §1
# [34] = biological target: Neu5Ac(a2-6)Gal(b1-4)GlcNAc(b1-2)Man(a1-3)[Man(a1-6)]Man(b1-4)GlcNAc(b1-4)GlcNAc
# How it was run: as §1
# [35] = biological target: Neu5Ac(a2-6)Gal(b1-4)GlcNAc(b1-2)Man(a1-6)Man(b1-4)GlcNAc(b1-4)GlcNAc
# How it was run: as §1
# [36] = biological target: Neu5Ac(a2-6)Gal(b1-4)GlcNAc(b1-3)Gal(b1-4)GlcNAc(b1-3)Gal(b1-4)GlcNAc
# How it was run: as §1
# [37] = biological target: Neu5Ac(a2-8)Neu5Ac(a2-3)[GalNAc(b1-4)]Gal(b1-4)Glc
# How it was run: as §1
# [38] = biological target: Neu5Ac(a2-8)Neu5Ac(a2-8)Neu5Ac(a2-3)Gal(b1-4)Glc
# How it was run: as §1
binder,measurement,setting,value
B1,glycan array binding signal (z-score),[1],-0.492
same,glycan array binding signal (z-score),[2],2.92
same,glycan array binding signal (z-score),[3],2.9
same,glycan array binding signal (z-score),[4],1.06
same,glycan array binding signal (z-score),[5],-0.329
same,glycan array binding signal (z-score),[6],-0.517
same,glycan array binding signal (z-score),[7],-1.05
same,glycan array binding signal (z-score),Fuc(a1-2)Gal6S(b1-4)Glc,1.88
same,glycan array binding signal (z-score),[8],0.954
same,glycan array binding signal (z-score),[9],3.73
same,glycan array binding signal (z-score),[10],-0.423
same,glycan array binding signal (z-score),[11],0.968
same,glycan array binding signal (z-score),[12],0.792
same,glycan array binding signal (z-score),[13],-0.328
same,glycan array binding signal (z-score),[14],0.115
same,glycan array binding signal (z-score),[15],2.64
same,glycan array binding signal (z-score),[16],-0.09
same,glycan array binding signal (z-score),[17],2.76
same,glycan array binding signal (z-score),[18],2.74
same,glycan array binding signal (z-score),[19],0.312
same,glycan array binding signal (z-score),Gal3S(b1-3)GlcNAc,-0.392
same,glycan array binding signal (z-score),Gal3S(b1-4)Glc,-0.304
same,glycan array binding signal (z-score),Gal4S(b1-4)GlcNAc,-0.354
same,glycan array binding signal (z-score),Gal6S(b1-4)Glc6S,-0.38
same,glycan array binding signal (z-score),[20],1.24
same,glycan array binding signal (z-score),GalNAc(b1-3)Gal,-0.938
same,glycan array binding signal (z-score),[21],-0.709
same,glycan array binding signal (z-score),GlcA(b1-3)Gal,0.662
same,glycan array binding signal (z-score),[22],5.84
same,glycan array binding signal (z-score),[23],-0.724
same,glycan array binding signal (z-score),[24],-0.454
same,glycan array binding signal (z-score),[25],-0.723
same,glycan array binding signal (z-score),[26],-0.237
same,glycan array binding signal (z-score),[27],0.808
same,glycan array binding signal (z-score),[28],-0.222
same,glycan array binding signal (z-score),[29],-1.12
same,glycan array binding signal (z-score),[30],-0.402
same,glycan array binding signal (z-score),[31],-0.8
same,glycan array binding signal (z-score),[32],6.37
same,glycan array binding signal (z-score),[33],0.578
same,glycan array binding signal (z-score),[34],3.98
same,glycan array binding signal (z-score),[35],-0.293
same,glycan array binding signal (z-score),[36],0.765
same,glycan array binding signal (z-score),[37],-0.791
same,glycan array binding signal (z-score),[38],-0.483
